Results on 57 molecules are retold here after PubChem BioAssay (Tox21).

Experiment [1] can be described thus: cAMP Responsive Elements (CRE) small molecule antagonists, cell-based qHTS assay: qHTS cell viability counter screen (AID 2060913). Further: nearly all actives have a fitted effect of over 40% in size. Further: potency means the concentration at half of the fitted maximal effect. In outline:
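Cytotoxicity counter screen multiplexed with the CRE-bla antagonist read: HEK293T cells in DMEM with dialyzed FBS and 25 mM HEPES were treated 3 hrs under 0.25 uM final NKH477, then viability measured by CellTiter-Glo luminescence.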
In general terms: In qHTS, concentration-response curves come from the screen itself.

A short description of experiment [2]: cAMP Responsive Elements (CRE) small molecule agonists, cell-based qHTS assay: qHTS cell viability counter screen (AID 2060914).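 Further: viability read after 3 h of compound exposure; nearly all actives have a fitted effect of over 50% in size.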 The essentials:
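HEK 293T CRE-bla; DMEM + 10% dialyzed FBS, 25 mM HEPES; 18 h pre-incubation; compound 3 h, 37 °C/5% CO2; CellTiter-Glo added after reporter read; luminescence after 30 min RT.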

Results filed as inconclusive are left out. Entries that show only a call come without a potency. Values without a mark were called inactive. Active and inactive are the calls of the source. The call rests on the fitted dose curve; in most records, active means well fitted cell-killing curve with a large enough effect in the repeat runs; inconclusive means weak or mixed curves, or effect the other way; inactive means flat fitted curve, though single readings scatter.

For the molecule `CC(C)Cc1ccc(C(C)C(=O)OCc2ccccn2)cc1` (centres undefined), the Potency entry in experiment [1] and in experiment [2] was “inactive” throughout.
As to `CC(=O)OC1C2(C)CCC(C2)C1(C)C` (centres undefined), the Potency result in experiment [1] and in experiment [2] was “inactive” throughout.
For the molecule `CC(C)CC(O)Cc1ccccc1` (centres undefined), the Potency result in experiment [1] and in experiment [2] was “inactive” in each case.
As to `COc1ccc2c(c1)c(CC(=O)O)c(C)n2C(=O)c1ccc(Cl)cc1`, the Potency entry in experiment [1] and in experiment [2] was “inactive” in each case.
For `CCCCOCCO`, the Potency result in experiment [1] and in experiment [2] was “inactive” each time.
`O=C1CCCC(=O)O1`: the Potency entry in experiment [1] and in experiment [2] was “inactive” throughout.
For the molecule `CCN1CCN(C(=O)N[C@@H](C(=O)N[C@@H]2C(=O)N3C(C(=O)O)=C(CSc4nnnn4C)CS[C@H]23)c2ccc(O)cc2)C(=O)C1=O`, the Potency result in experiment [1] and in experiment [2] was “inactive” in each case.
On to `CC(=O)O[C@@]12CO[C@@H]1C[C@H](O)[C@@]1(C)C(=O)[C@H](O)C3=C(C)[C@@H](OC(=O)[C@H](O)[C@@H](NC(=O)OC(C)(C)C)c4ccccc4)C[C@@](O)([C@@H](OC(=O)c4ccccc4)[C@H]21)C3(C)C`, for which the Potency entry in experiment [1] and in experiment [2] was “inactive” in each case.
As to `Nc1cc(C(=O)O)c(O)c(S(=O)(=O)O)c1`, the Potency entry in experiment [1] and in experiment [2] was “inactive” throughout.
For the molecule `Nc1cc(C(=O)O)ccc1Cl`, the Potency entry in experiment [1] and in experiment [2] was “inactive” in each case.
As for `C[N+]1(CC2COC(c3ccccc3)(C3CCCCC3)O2)CCCCC1` (centres undefined), the Potency entry in experiment [1] and in experiment [2] was “inactive” throughout.
As to `CCCC(CC)c1ccccc1` (centres undefined), the Potency result in experiment [1] and in experiment [2] was “inactive” each time.
Regarding `O=C(Cl)c1ccccc1[N+](=O)[O-]`, the Potency result in experiment [1] and in experiment [2] was “inactive” each time.
`N#CSc1ccc(N)c([N+](=O)[O-])c1`: the Potency entry in experiment [1] and in experiment [2] was “inactive” each time.
As to `CC(=O)N(CC(=O)N(C)C)c1ccccc1`, the Potency result in experiment [1] and in experiment [2] was “inactive” each time.
For `CCCCCC(=O)OCC`, the Potency entry in experiment [1] and in experiment [2] was “inactive” in each case.
Take `CN(C)CCN1C(=O)c2ccccc2N(C)c2ccccc21`: the Potency result in experiment [1] and in experiment [2] was “inactive” each time.
Regarding `C[N+](C)(C)CCCCCCCCCC[N+](C)(C)C`, the Potency entry in experiment [1] and in experiment [2] was “inactive” throughout.
With `CC(=O)NCc1c(I)c(NC(C)=O)c(I)c(C(=O)O)c1I`, the Potency entry in experiment [1] and in experiment [2] was “inactive” throughout.
As to `COc1ccc(C)cc1N`, the Potency result in experiment [1] and in experiment [2] was “inactive” each time.
Consider `CCCCCCOc1cc(C)c(O)c(C)c1C`, for which the Potency in experiment [1] was 55.1 µM (active). Further, in experiment [2], the Potency result is “inactive”.
The matching figures for `OCCN1C[C@H](O)[C@@H](O)[C@H](O)[C@H]1CO`: “inactive” and “inactive”.
The corresponding values for `CCCC(C)C=O` (centres undefined) are “inactive” and “inactive”.
The corresponding values for `CN1CCC[C@@H]1c1cccnc1` are “inactive” and “inactive”.
Take `[Na+]`: the Potency result in experiment [1] and in experiment [2] was “inactive” throughout.
Turning to `CC(=O)[C@@]1(O)CC[C@H]2[C@@H]3C[C@H](C)C4=CC(=O)CC[C@]4(C)[C@H]3CC[C@@]21C`, the Potency result in experiment [1] and in experiment [2] was “inactive” each time.
For `CCCCCCCC/C=C\CCCCCCCC(=O)OCCCC`, in experiment [1], the viability change, negative = cytotoxic was -0.67% [at 18.9 µM]. Besides, in experiment [2], the activity change, negative = cytotoxicity is -19.4% [at 18.9 µM].
Turning to `CC(C)NCC(O)COc1ccc(CCOCC2CC2)cc1` (centres undefined), the Potency entry in experiment [1] and in experiment [2] was “inactive” in each case.
Consider `O=[N+]([O-])c1ccc2nc[nH]c2c1`, for which the Potency result in experiment [1] and in experiment [2] was “inactive” in each case.
Take `O=C(O)C1(C(=O)O)CCC1.[NH2-].[NH2-].[Pt+2]`: the Potency entry in experiment [1] and in experiment [2] was “inactive” throughout.
In the case of `COC(=O)CC(=O)OC`, the Potency result in experiment [1] and in experiment [2] was “inactive” throughout.
For the molecule `O=C(CCCN1CCN(c2ccccn2)CC1)c1ccc(F)cc1`, the Potency result in experiment [1] and in experiment [2] was “inactive” each time.
On to `Cc1oc(C)c(C(=O)Nc2ccccc2)c1C`, for which the Potency result in experiment [1] and in experiment [2] was “inactive” throughout.
`Cc1cc(C(=O)O)ccc1[N+](=O)[O-]`: the Potency entry in experiment [1] and in experiment [2] was “inactive” each time.
Turning to `COc1ccccc1OCC(O)CN1CCN(CC(=O)Nc2c(C)cccc2C)CC1` (centres undefined), the Potency result in experiment [1] and in experiment [2] was “inactive” in each case.
With `COC(OC)(C(=O)c1ccccc1)c1ccccc1`, the Potency entry in experiment [1] and in experiment [2] was “inactive” in each case.
Consider `CC(C)(C(=O)c1cccnc1)c1cccnc1`, for which the Potency result in experiment [1] and in experiment [2] was “inactive” in each case.
Turning to `CC(C)=CCC[C@](C)(O)[C@@H]1CC=C(C)CC1`, the Potency result in experiment [1] and in experiment [2] was “inactive” throughout.
Turning to `O=C=Nc1cccc(C(F)(F)F)c1`, the Potency result in experiment [1] and in experiment [2] was “inactive” in each case.
Take `CNCc1ccccc1`: the Potency result in experiment [1] and in experiment [2] was “inactive” in each case.
Turning to `CCCCCCCCC(=O)Cl`, the Potency entry in experiment [1] and in experiment [2] was “inactive” each time.
For `Clc1cccc(-c2cc(Cl)cc(Cl)c2)c1`, the Potency entry in experiment [1] and in experiment [2] was “inactive” each time.
`CCN(CC)CC(=O)Nc1c(C)cccc1C`: the Potency entry in experiment [1] and in experiment [2] was “inactive” each time.
On to `Oc1ccccc1`, for which the Potency result in experiment [1] and in experiment [2] was “inactive” each time.
In the case of `CC(C)c1ccccc1N`, the Potency result in experiment [1] and in experiment [2] was “inactive” in each case.
Turning to `CCO[C@H](Cc1ccc(OCCc2ccc(OS(C)(=O)=O)cc2)cc1)C(=O)O`, the Potency entry in experiment [1] and in experiment [2] was “inactive” each time.
Take `O=C(NCC1CN(c2ccc(N3CCOCC3=O)cc2)C(=O)O1)c1ccc(Cl)s1` (centres undefined): the Potency entry in experiment [1] and in experiment [2] was “inactive” in each case.
In the case of `CC1=CC(=O)[C@H]2C[C@@H]1C2(C)C`, the Potency result in experiment [1] and in experiment [2] was “inactive” in each case.
With `CC(C)=CCC/C(C)=C/C#N`, the Potency entry in experiment [1] and in experiment [2] was “inactive” in each case.
`Cc1oncc1C(=O)Nc1ccc(C(F)(F)F)cc1`: the Potency result in experiment [1] and in experiment [2] was “inactive” each time.
In the case of `CCOCC(O)COc1ccc(NC(=O)CC[S+](C)C)cc1` (centres undefined), the Potency entry in experiment [1] and in experiment [2] was “inactive” throughout.
For `CCCCCCCC/C=C\CCCCCCCC(=O)N(C)CC(=O)O`, the Potency entry in experiment [1] and in experiment [2] was “inactive” in each case.
As for `CCCn1cnc2c1c(=O)n(CCCCC(C)=O)c(=O)n2C`, the Potency result in experiment [1] and in experiment [2] was “inactive” throughout.
Regarding `O=[N+]([O-])c1cc(C(F)(F)F)ccc1Cl`, the Potency result in experiment [1] and in experiment [2] was “inactive” throughout.
For the molecule `CCCCCCCC(=O)N(C)C`, the Potency result in experiment [1] and in experiment [2] was “inactive” each time.
As to `CC(C)Oc1ccc2c(=O)c(-c3ccccc3)coc2c1`, the Potency result in experiment [1] and in experiment [2] was “inactive” in each case.
As to `C/C=C(\C)C(=O)OCCc1ccccc1`, the Potency result in experiment [1] and in experiment [2] was “inactive” in each case.
